# A selection: hits, their analogues and other compounds. The true share with any hit is near 2.9%.
# Peg3 prom inh: Peg3 promoter activity inhibition | HeLa PEG-Prom luciferase reporter, luminescence, overnight | inhibition, % at 20 µM | AID 588405 | actives 1.7% (n = 360,000);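 active = inhibition of at least 50% at 20 µM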
# EBV LMP1 NFkB: reduces LMP1-driven NF-kappaB luciferase signal. LMP1-induced NF-kappaB luciferase reporter cells, luminescence. inhibition, % at 12.5 µM. actives 0.69% (n = 350,000). AID 504558; in the data active = inhibition above about 41%;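 also: 0% = neutral control wells and 100% = reference inhibitor control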
# CF NFkB inh: inhibitors of cystic fibrosis induced NF-kB; AID 588850; inhibition, % at 5 µM; KKLEB NF-kB-GFP reporter, PAF-induced, GFP fluorescence overnight; actives 0.86% (n = 360,000);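 active = at least 50% inhibition at 5 µM, scaled per plate between neutral and stimulator controls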;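 also: PAF is a Pseudomonas aeruginosa culture filtrate used as stimulus; plate controls were PAF-stimulated DMSO wells for no effect and unstimulated DMSO wells for full effect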
# HIF-2a inh: inhibitors of HIF-2a; 786-0 RCC cells HIF-2a reporter, luciferase luminescence, overnight; inhibition, % at 18.8 µM; actives 0.72% (n = 360,000); AID 624352;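 active = inhibition of the luminescence signal of 40% or more relative to plate controls, in a single-dose primary screen at 18.75 µM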
# Shn3 3UTR inh: inhibitors of Schnurri-3 3'UTR reporter in osteoblasts; inhibition, % at 12.5 µM; actives 0.52% (n = 360,000); Clone20 osteoblast Shn3 3'UTR firefly luciferase, 24 h;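 active = mean inhibition of at least 75% with every replicate also reaching 75%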;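 also: 0% = median of neutral control wells and 100% = pilot-screen positive control compound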
# KKLEB cytotox: CF airway cell cytotoxicity counter-screen; KKLEB CF airway cells viability, ATPlite luminescence, overnight; hits give low values; cells stimulated with P. aeruginosa culture filtrate; activity change (cytotoxicity), % at 5 µM; actives 0.36% (n = 360,000); AID 602141;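 active = corrected activity change at or below -50% at 5 µM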
# Numbers without * were called inactive; · = no result shown; ! = repeats disagree.
SMILES,Peg3 prom inh,EBV LMP1 NFkB,CF NFkB inh,HIF-2a inh,Shn3 3UTR inh,KKLEB cytotox
CCOc1ccccc1NC(=O)CN(C)S(=O)(=O)c1ccc2[nH]c(=O)oc2c1,2,-4,4,-4,-22,-4
O=C(CCN1CCOCC1)NNC(=S)NC(=O)c1ccccc1,-5,-7,2,16,-7,2
CN(c1ccccc1)S(=O)(=O)c1ccc(Cl)nc1,-1,-2,-12,6,17,6
CCOc1cc(/C=C2\C(=O)N(c3nc(-c4ccc(Br)cc4)cs3)N=C2c2ccccc2)ccc1O,51*,-11,-2,15,-5,14
O=C(O)C1C2C=CC(C2)C1C(=O)NCc1ccc(Cl)cc1Cl (centres undefined),18,0,6,20,2,8
COc1ccc2ccccc2c1CNC(=O)CC1C(=O)NCCN1CC(C)(C)C (centres undefined),6,-10,3,5,-7,-8
CN(C)c1cccc(C(=O)Nc2nc3ccccc3[nH]2)c1,-55,44*,-14,-40,14,-21
Cc1ccc(OCC(=O)NNc2c3ccccc3nc3ccccc23)cc1,83*,19,-12,-10,26,-3
CCOc1cnn(-c2cc(Oc3ccc(C)cc3)ncn2)c(=O)c1Cl,-4,4,8,-9,-4,-4
Cc1ccc(C(=O)Cn2c(=N)n(CCN3CCOCC3)c3ccccc32)cc1,-23,-4,-4,-62,-8,3
COC(CNC(=O)C1CCCN1C(=O)OCc1ccccc1)OC (centres undefined),-16,10,3,11,11,-8
O=C(Nc1nnc(-c2ccco2)o1)C1CC1,1,-3,1,13,-7,7
CC(C)(C)OC(=O)NCCCCCNC(=O)c1nc[nH]c1C(=O)NCc1ccc(CNC(=O)OC(C)(C)C)cc1,80*,8,15,14,89*,-1
CCN(CC)CCOC(=O)C(c1ccccc1)c1ccccc1,0,-7,0,-5,-18,-91*
CC1(C)CC(=O)C2=C(C1)Oc1nc3ccccc3cc1C2C(C#N)C#N (centres undefined),58*,6,64*,7,-16,-5
CCc1ccc(/C=C2\SC(=S)N(CCCC(=O)Nc3ccccc3C(=O)O)C2=O)cc1,34,-4,19,81*,32,1
COc1ccc2c(c1)c1nc3ccccc3nc1n2CC(=O)OC(C)C,55*,-4,23,-2,-12,-56*
CCOc1cc(/C=C2/C(=O)ON=C2C)ccc1OCc1ccccc1F,97*,7,-42,17,84,19
O=[N+]([O-])c1ccc2[nH]c3nc4ccccc4nc3c2c1,-24,-7,-77,-22,73,-7
COc1ccc(C(=O)Nc2ccccc2C(=O)N/N=C/c2ccncc2)cc1OC,-132,32,12,-179,-41,-60*
C/C(=N\NC(=O)c1cc(C)nc2ccccc12)c1ccccn1,46,29,-58,-8,95*,11
COc1ccc(NC(=O)CN2C(=O)NC(c3ccccc3)(c3ccccc3)C2=O)cc1,-6,-8,-13,11,-8,4
Oc1cccc(-c2nc3c4c(ncn3n2)-c2ccccc2CC42CCCC2)c1,54*,15,14,26,41,-7
O=C(CCCN1C(=O)/C(=C\c2cccs2)SC1=S)Nc1ccc(O)cc1C(=O)O,53*,-1,16,32,12,6
CCCn1cc(SCC(=O)NCC2CCCO2)c2ccccc21 (centres undefined),-63,-8,-17,-104,-5,-4
SMILES,Peg3 prom inh,EBV LMP1 NFkB,CF NFkB inh,HIF-2a inh,Shn3 3UTR inh,KKLEB cytotox
Cc1ccc(NC(=O)C(=O)NCc2ccc(/C=C(/C#N)C(=O)NCc3cccnc3)o2)cc1,12,11,-17,-3,26,-4
Cc1ccc(C(=O)Nc2cccc(S(=O)(=O)N3CCCCC3)c2)cc1S(=O)(=O)N1CCOCC1,44,4,-6,15,59,-4
Clc1ccccc1OCc1nn2c(-c3ccncc3)nnc2s1,-9,1,14,2,9,-12
CC(C)[C@H](NS(=O)(=O)c1ccc2c(c1)OCCO2)C(=O)OCC(=O)Nc1cc(Cl)ccc1Cl,14,6,6,8,0,-8
Clc1ccccc1OCc1nnc(-c2ccccc2Br)o1,-321,-67,14,-312,-83,-5
COc1ccc(C(=O)N/C(=C/c2cccs2)C(=O)NN)cc1OC,1,2,-4,15,·,8
Nc1ccccc1O,-47,-21,53*,-42,8,-3
COc1cc(/C=C2\CCC/C(=C\c3ccc(O)c(OC)c3)C2=O)ccc1O,105*,-9,-11,81*,14,-16
CCn1c2ccccc2c2cc(/C=N/NC(=O)c3cccc(C)c3)ccc21,0,88*,-11,5,1,-3
O=C(COC(=O)c1cnc(Cl)c(Cl)c1)c1ccc(F)cc1,9,-1,6,-3,1,8
Cc1nc(C)c(-c2csc(Nc3cccc(O)c3)n2)s1,-245,-30,-25,-276,-5,9
CCCN(CCC)S(=O)(=O)c1ccc(C(=O)NCc2n[nH]c(=S)n2-c2ccc(Cl)c(Cl)c2)cc1,25,-14,-15,12,2,21
COC(=O)c1ccccc1NC(=O)c1cn(-c2ccc(C)c(C)c2)c(=O)c2ccccc12,52*,17,29,16,-32,-21
CC(=NNc1nc2ccccc2s1)c1ncccn1,-36,63*,-26,-172,83,-8
Cc1cc(=O)oc(C)c1C(=O)Nc1cccnc1Cl,-5,-3,-10,12,·,10
N#Cc1cc([N+](=O)[O-])cnc1NCC(O)CO (centres undefined),5,-3,4,10,7,-7
CCN1CCN(c2ccc(S(=O)(=O)N3CCCCC3)cc2NC(=O)/C=C/c2ccc(Cl)cc2)CC1,85*,0,8,-2,-23,-9
CCn1c(O)c(/C=N/N=C/c2ccccc2)c2ccc(C3=NNC(=O)CC3)cc21,50*,3,-10,14,-9,6
COc1ccc(NS(=O)(=O)c2cccc(C(=O)N3CCCC3)c2)cc1,58*,2,11,10,7,13
CCOC(=O)NNC(=S)Nc1c(C)n(C)n(-c2ccccc2)c1=O,8,-4,3,18,-6,6
O=[N+]([O-])c1cc([N+](=O)[O-])c2cc3ccccc3nc2c1,92*,-8,84*,15,71,-2
COc1cc(C2c3cc4c(cc3OC(NNC(N)=S)C2C)OCO4)cc(OC)c1OC (centres undefined),-10,7,44,21,-22,-22

# Compound activity deposited in PubChem BioAssay by several laboratories.
